From the supplement of paper PMC6555819

Legend:
Assay in all cases: PBM binding z-score (relative to random genomic background probes); higher = stronger binding; sequences stand for … in GC…GCGATTGACAGCGTAGAATGAAGG
[1] = tested on: FXR:RXRa (NR concentration 270 nM, RXRa partner concentration 90 nM)
Outline: (§1)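 Random background probes are the reference for binding z-scores. These scores derive from regression-normalized fluorescence on custom Agilent 4×180K protein-binding microarrays incubated 1 h with ligand-free nuclear receptor dimers. Binding was detected with antibodies against each partner (one per run).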

[2] = tested on: LXRa:RXRa (NR concentration 270 nM, RXRa partner concentration 90 nM)
Outline: as §1

[3] = tested on: LXRa homodimer (NR concentration 270 nM)
Outline: as §1

[4] = tested on: LXRb:RXRa (NR concentration 270 nM, RXRa partner concentration 90 nM)
Outline: as §1

[5] = tested on: LXRb homodimer (NR concentration 270 nM)
Outline: as §1

[6] = tested on: PPARa:RXRa (NR concentration 270 nM, RXRa partner concentration 90 nM)
Outline: as §1

[7] = tested on: PPARg:RXRa (NR concentration 180 nM, RXRa partner concentration 90 nM)
Outline: as §1

[8] = tested on: PPARg:RXRa 270nM:90nM, anti-RXR (NR concentration 270 nM, RXRa partner concentration 90 nM)
Outline: as §1

[9] = tested on: PPARg:RXRa 30nM:10nM, anti-RXR (NR concentration 30 nM, RXRa partner concentration 10 nM)
Outline: as §1

[10] = tested on: PPARg:RXRa 90nM:30nM, anti-RXR (NR concentration 90 nM, RXRa partner concentration 30 nM)
Outline: as §1

[11] = tested on: PPARg:RXRa DBDmut IVT, anti-RXR (DBD mutation: RXRa K156A/R161A, NR concentration 270 nM, RXRa partner concentration 90 nM)
Outline: as §1

[12] = tested on: PPARg:RXRa IVT, anti-PPARg (NR concentration 270 nM, RXRa partner concentration 90 nM)
Outline: as §1

[13] = tested on: PPARg DBDmut:RXRa IVT, anti-PPARg (DBD mutation: PPARg1 K132A/R137A, NR concentration 270 nM, RXRa partner concentration 90 nM)
Outline: as §1

[14] = tested on: PPARg DBDmut IVT, anti-PPARg (DBD mutation: PPARg1 K132A/R137A, NR concentration 270 nM)
Outline: as §1

[15] = tested on: PPARg homodimer (NR concentration 180 nM)
Outline: as §1

[16] = tested on: PXR:RXRa (NR concentration 270 nM, RXRa partner concentration 90 nM)
Outline: as §1

[17] = tested on: PXR homodimer (NR concentration 270 nM)
Outline: as §1

[18] = tested on: RARa:RXR (NR concentration 270 nM, RXRa partner concentration 90 nM)
Outline: as §1

[19] = tested on: RARa homodimer (NR concentration 270 nM)
Outline: as §1

[20] = tested on: RARb:RXRa (NR concentration 270 nM, RXRa partner concentration 90 nM)
Outline: as §1

Sequence | PBM binding z-score [1] | PBM binding z-score [2] | PBM binding z-score [3] | PBM binding z-score [4] | PBM binding z-score [5] | PBM binding z-score [6] | PBM binding z-score [7] | PBM binding z-score [8] | PBM binding z-score [9] | PBM binding z-score [10] | PBM binding z-score [11] | PBM binding z-score [12] | PBM binding z-score [13] | PBM binding z-score [14] | PBM binding z-score [15] | PBM binding z-score [16] | PBM binding z-score [17] | PBM binding z-score [18] | PBM binding z-score [19] | PBM binding z-score [20]
CCTACTTGGCCATTCAGAGGTCATTGATCATATG | 3.12 | 4.37 | 6.52 | 4.31 | 1.21 | 3.83 | 0.976 | 2.46 | 0.88 | 1.77 | 1.47 | 1.52 | 1.11 | 0.893 | 2.19 | 4.93 | 1.5 | 4.54 | 1.18 | 3.13
CCTTACGGGCCAAGGTTATAGCACGGGTGGTACG | -0.197 | 0.16 | -0.442 | -0.247 | -0.834 | 0.498 | 0.573 | 0.597 | -0.309 | -0.163 | -0.837 | -0.312 | -1.25 | -0.861 | 0.309 | 0.0685 | -0.372 | 0.242 | 0.00233 | 1.13
CCGCCTGGGGCAAAGGTTACCATACTCAGTACGA | 1.58 | 1.77 | 0.256 | 2.07 | -1.01 | 4.22 | 7.52 | 7.16 | 5.72 | 7.35 | 0.0766 | 3.23 | -0.483 | -0.8 | 2.34 | 2.62 | -0.268 | 4.07 | 0.0335 | 2.47
GAGACAGGGTCAAGGCCAGAGTACGCGTATTGAT | 6.57 | 3.62 | -0.408 | 3.43 | -0.789 | 5.24 | 4.71 | 4.73 | 1.4 | 3.22 | 1.79 | 2.9 | 0.251 | -0.239 | 2 | 3.78 | -0.543 | 4.4 | 0.471 | 4.2
CGTCCAAGGTCATAGGACGTCAGTGAAGACAGAT | 7.14 | 5.2 | 0.696 | 3.88 | 0.284 | 5.43 | 4.73 | 5.14 | 1.6 | 3.51 | 2.61 | 3.41 | 0.547 | 0.692 | 1.99 | 4.09 | 1.1 | 4.61 | 1.29 | 4.77
TCTTGTAGATCGAAGGTTAAGAAAGCCGAAGCCT | 0.669 | 0.667 | -0.334 | 0.511 | -0.593 | 2.25 | 3.11 | 5.23 | 4.1 | 5.26 | 1.1 | 1.32 | -0.629 | -0.226 | 0.155 | 0.143 | -0.658 | 0.948 | -0.208 | 0.667
GCAGACAGGTGAACCGCAGGTAACTCAGGGTGGC | 0.339 | 0.437 | -0.44 | 0.125 | -1.15 | 1.77 | 0.554 | 0.309 | -0.52 | 0.0575 | 0.713 | 0.87 | -0.564 | -0.733 | -0.518 | 0.615 | -0.535 | 1.09 | -0.768 | 0.901
TCTATTAGTTGATTAGAGCAACCGAAACAGCGGA | 0.47 | 0.476 | 0.0625 | 0.326 | 0.361 | 0.484 | -0.0852 | 1.56 | 3.21 | 2.38 | 1.66 | 0.345 | 0.782 | 0.622 | -0.0743 | 0.128 | -0.0101 | 0.143 | 0.166 | 0.00144
CCTACTGGGCGAAAAAGGTCATTGATGCCGATAA | 3.16 | 3.79 | 2.59 | 3.91 | -0.182 | 4.45 | 1.67 | 3.1 | 0.977 | 1.93 | 0.836 | 1.94 | -0.234 | -0.941 | 2.25 | 4.39 | 1.04 | 4.66 | 0.67 | 3.68
GCATATAGGTAATACAAGGTGTAAGTCCGATTGT | 0.0456 | -0.21 | -0.0292 | -0.487 | -0.137 | 0.159 | 0.975 | 0.539 | 0.405 | 0.179 | 4.05 | 2.41 | 0.78 | 0.908 | 0.475 | -0.257 | -0.0468 | 0.0684 | 0.804 | -0.269
TCGAGTAGGTTAGTCGGGGCTTTCAGCCAACATA | -0.154 | -0.116 | -0.783 | -0.0101 | -1.08 | 0.158 | -0.922 | 0.148 | 0.909 | 0.595 | 1.86 | 0.952 | -1.71 | -1.29 | -0.983 | -0.467 | -0.898 | -0.14 | -1.19 | 0.0518
AGAACCAGGGCAATGAGTTGATAGCACGGGTGGC | -0.133 | -0.319 | -0.429 | -0.657 | -0.564 | 0.717 | 1.19 | 0.451 | -0.539 | 0.047 | 2.95 | 2.68 | 0.333 | -0.225 | -0.0189 | 0.171 | 0.97 | -0.324 | -0.0861 | 0.985
AGAACGAGGTTATTAAGATCAGGGAATTGCGGTC | 1.44 | 1.34 | -0.0763 | 1.09 | -0.115 | 2.15 | 1.26 | 1.68 | 0.389 | 0.958 | 2.38 | 2.16 | 0.246 | 0.0385 | 0.237 | 1.04 | 0.955 | 1.08 | -0.125 | 1.32
GCTGCAAGGTCAGGTTGGTCAGCTAACGGGTACG | 4.43 | 2.88 | 0.0795 | 2.36 | 0.0855 | 3.65 | 1.36 | 2.37 | 0.236 | 1.42 | 1.24 | 1.7 | -0.124 | -0.859 | 1.91 | 2.44 | -0.0524 | 3.02 | 0.176 | 4.4
